In PubChem BioAssay AID2314 (National Center for Advancing Translational Sciences (NCATS), 2010) one finds max response data, which are given here for 67 molecules.

The campaign covered roughly 300,000 compounds. About 37,000 (12%) were called active. For the sample, actives were picked, then their nearest neighbours and some compounds at random. A number with no mark means an inactive call. Cut-off read from the data, not from the text of the source: active = max response mostly above about 13% (no sharp cut-off); inactive = mostly below about 14%.

A short description of this test: Cycloheximide Counterscreen for Small Molecule Inhibitors of Shiga Toxin. Note: read at 38.3 µM for the half of the compounds with a filed dose; 0% is about no effect. The following applies: cell reporter, cycloheximide protein synthesis inhibition counterscreen; hits give high values. Background: A counterscreen serves to expose hits that act by an unwanted route or on another target.
In the case of `O=c1onc(-c2c(F)cccc2F)n1-c1ccccc1Cl`, the max response was -4.66%.

For the molecule `Cc1ccc(NC(=O)CN2CCc3ccccc3C2)cc1C`, the max response was 18%.

With `O=C(c1ccco1)N1CCN(c2cccc(Cl)c2)CC1`, the max response was 23.2% (active).

For `Cc1ccc(C(=O)NC(C)c2ccccc2)cc1Br` (configuration not stated), the max response is 12.6%.

Regarding `COC(=O)C1=C(C)N(c2ccc(Br)cc2)C(=O)/C1=C\c1ccco1`, the max response is 19.6%.

Turning to `Cc1ccc(-c2ccc(/C=N/NC(=O)CN3CCOCC3)o2)cc1[N+](=O)[O-]`, the max response was 12.3%.

As for `CCn1c(SCCC(C)C)nnc1-c1c[nH]c2ccccc12`, the max response is -5.75%.

Take `O=C1CCN(Cc2ccc([N+](=O)[O-])cc2)CCN1[C@H](CO)Cc1ccccc1`: the max response was -3.88%.

Turning to `O=C(O)CCC(=O)N(Cc1ccco1)c1nc(-c2ccccc2)cs1`, the max response is -1.24%.

As to `Cc1ccc2c(c1)N(CC(=O)NCC1CCCO1)C(=O)CO2` (configuration not stated), the max response is -1.04%.

For `CCCn1nnc(NC(=O)COc2ccc(CC)cc2)n1`, the max response was 3.91%.

With `CCOc1ccccc1Nc1ccc2nonc2c1[N+](=O)[O-]`, the max response was -3.05%.

As to `CC(C)C[C@@H](N)c1nnc(SCC(=O)c2ccc(Cl)cc2)o1`, the max response was -2.64%.

`COc1ccc2occ(C(=O)c3ccc(N=C(C)N(C)C)cc3)c2c1`: the max response was 28.3% (active).

For the molecule `Cc1ccc(CS(=O)Cc2ccc(C(=O)N3CCOCC3)o2)cc1` (configuration not stated), the max response was 0.901%.

For the molecule `COc1ccc(CNC(=O)/C(C#N)=C/c2cccc(OC)c2OC)cc1`, the max response is -1.4%.

For `Cc1ccc(C)c(NC(CC(=O)c2ccccc2)C(=O)OCC(=O)c2cccs2)c1` (configuration not stated), the max response was -1.02%.

Take `Nc1ccc(-c2sc(N)nc2-c2ccccc2)cc1`: the max response was 1.13%.

Take `CCOC(=O)c1ccccc1CN1C(=O)c2ccccc2S1(=O)=O`: the max response was 0.941%.

Turning to `COc1ccccc1CCNC(=O)c1cnccn1`, the max response is 12.4%.

On to `Cc1cnc(C(=O)OCc2c(C)cc(C(C)(C)C)cc2C)cn1`, for which the max response is -3.25%.

For `O=C(Nc1nc2c(F)cc(F)cc2s1)C1COc2ccccc2O1` (configuration not stated), the max response is 24.7% (active).

Take `Cc1ccc2nc(-c3ccc(NC(=O)c4cccnc4)cc3)oc2c1`: the max response was 49.6% (active).

On to `COCCN(CCOC)S(=O)(=O)c1ccc(/C(O)=C(\C#N)c2nc3ccccc3[nH]2)cc1`, for which the max response was 12.2% (active).

As to `COc1cccc(-c2nc3cc(C)ccc3o2)c1`, the max response is 47.1% (active).

For `COC(=O)c1c(C)[nH]c(C)c1-c1ccc([N+](=O)[O-])cc1`, the max response is -6.3%.

As to `CN(CCO)S(=O)(=O)c1ccc2c(c1)C(=O)c1cc(S(=O)(=O)N(C)CCO)ccc1-2`, the max response is -1.96%.

As to `COC(=O)c1c(NC(=O)C(=O)N2CCCCC2)sc2c1CC(C)(C)OC2`, the max response is -2.72%.

For the molecule `COc1ccc2[nH]c(C(=O)Nc3ccccc3Cl)cc2c1`, the max response was 36.2% (active).

Regarding `O=C1CCC([N+](=O)[O-])C(c2ccccc2Br)N1` (configuration not stated), the max response was -3.57%.

With `Cn1cc([N+](=O)[O-])c(C(=O)Nc2ccc3c(c2)OCCO3)n1`, the max response is 26.5% (active).

As to `O=C(Cc1c(Cl)cccc1Cl)NC1CC1`, the max response was -4.84%.

Regarding `Cc1ccccc1-n1c(SCC(=O)Nc2cccc3ccccc23)nc(O)cc1=O`, the max response was -2.55%.

Regarding `COc1ccc(N2CCN(C(=O)Cn3cnc4sc(C)c(S(=O)(=O)N5CCOCC5)c4c3=O)CC2)cc1`, the max response was -2.13%.

With `CN1CCN(C(=O)COc2ccc(C(C)(C)C)cc2Br)CC1`, the max response is -0.455%.

Regarding `Cn1cccc1-c1nc2ccccc2n1C`, the max response is 18% (active).

Turning to `COc1ccc(C(CNC(=O)COc2ccccc2OC)N2CCCCC2)cc1` (configuration not stated), the max response was -6.3%.

As for `COC(=O)c1cc(-c2cccs2)nc2ccccc12`, the max response was -2.85%.

With `Cc1ccc(C(C(=O)NCC2CCCO2)N(C(=O)c2snc(C(N)=O)c2N)c2ccc(C(C)C)cc2)o1` (configuration not stated), the max response is 8.94%.

Turning to `O=C(NCc1ccccc1)c1ccc(S(=O)(=O)Nc2cccc(C(F)(F)F)c2)cc1`, the max response was 2.15%.

As to `O=S(=O)(NCCc1csc(-c2ccccc2)n1)c1cccnc1`, the max response is 19.7% (active).

As for `O=C(Cc1ccccc1)n1nc(-c2ccccc2)nc1NCc1ccco1`, the max response is 15.3% (active).

Take `Cc1nccn1CC(=O)N/N=C/c1ccc(O)c(O)c1`: the max response is -1.27%.

Turning to `Cc1occc(=O)c1OCc1ccc(F)cc1`, the max response is 5.09%.

Turning to `CC(=O)c1cccc(-n2nnnc2SCC(=O)NNC(=O)C2CCCCC2)c1`, the max response is 0.0917%.

As to `Cn1c(CNC(=O)c2ccccc2F)nnc1SCc1ccc(F)cc1`, the max response is 6.96%.

Regarding `Cc1cccc(OCC(=O)NCCCNC(=O)c2ccccn2)c1`, the max response was -3.32%.

`Cc1cc(C)c(S(=O)(=O)c2cc(F)ccc2C)c(=O)[nH]1`: the max response is 2.04%.

With `CCOc1ccccc1-c1cc(C(=O)N2CCOCC2)c2ccccc2n1`, the max response is -3.29%.

`Cc1ccc(C(=O)Cn2cc([N+](=O)[O-])nc2C)cc1`: the max response is -1.83%.

As for `Cc1nn(-c2ncc(C(F)(F)F)cc2Cl)c(=O)n1-c1ccccc1`, the max response was 0.461%.

Take `Cc1cnc(NC(=O)c2ccc(Cl)nc2)s1`: the max response was 43.4% (active).

For `Cc1ccc(-c2cn3cc([N+](=O)[O-])ccc3n2)cc1`, the max response was 92.8% (active).

Turning to `CCc1ccc2ncc(C(=O)c3ccccc3)c(N3CCOCC3)c2c1`, the max response was 2.65%.

Turning to `CC/C(O)=C1\C(=O)CC(C)(C)CC1=NCCc1nc2ccccc2[nH]1`, the max response was 6.92%.

Turning to `CC(C)(C)c1nc2ccccc2c(=O)n1N1C(=O)c2ccccc2C1=O`, the max response is -2.32%.

For the molecule `Cc1c2cnn(CC(=O)NCCCN3CC(C)CC(C)C3)c(=O)c2c(C)n1Cc1ccc(Cl)cc1` (configuration not stated), the max response is -5.34%.

For `COc1ccc(CN(C)C(=O)Cc2ccsc2)c(OC)c1OC`, the max response was -2.85%.

`N/C(=N\OC(=O)Cc1ccc([N+](=O)[O-])cc1)c1ccccn1`: the max response is 61.5% (active).

Consider `O=C1CCCN1CCCNC(=S)Nc1ccc(F)c(Cl)c1`, for which the max response was 11.5%.

On to `Cc1nn(C)c(Cl)c1CN1CCC(Oc2ccc(C(=O)N3CCCC3)cc2)CC1`, for which the max response was 0.779%.

Turning to `Cn1c(C(=O)N2CCCC(C(=O)NCc3ccccc3)C2)cc2sccc21` (configuration not stated), the max response was 3.91%.

Consider `O=C(NCCN1CCOC1=O)C1CCC(=O)N(CCc2ccc(Cl)cc2)C1` (configuration not stated), for which the max response was -3.62%.

As to `COCCn1c(SCC(=O)Nc2nc(C)cs2)nnc1C(C)C`, the max response was -4.2%.

In the case of `Cc1ccc(-c2cc(C(=O)Nc3nn[nH]n3)c3ccccc3n2)c(C)c1`, the max response is -3.28%.

Regarding `CCN1CCN(CC(=O)Nc2sc3c(c2C#N)CCC3)CC1`, the max response is 1.34%.

Turning to `Cc1c(CNCCc2ccccc2)c(C(=O)O)c(C)n1-c1ccccc1`, the max response was 12.6% (active).
